SMILES strings stand for the structures. Several values for one entry are separate records, joined by “and”; a condition that tells them apart may be missing. Identical values can stand only once. Records with an inconclusive call do not appear. A call without a number means that no potency is given here. A structure can be active in one record and inactive in another. Activity calls are given as the source filed them. The call rests on the fitted dose curve; in most records, active means well fitted cell-killing curve with a large enough effect in the repeat runs; inconclusive means weak or mixed curves, or effect the other way; inactive means flat fitted curve, though single readings scatter.
Potency means the concentration at half of the fitted maximal effect.

The nature of the experiment: Caspase-3/7 induction in HepG2 cells by small molecules, qHTS cell viability counter screen (AID 1346981). Further: nearly all actives have a fitted effect of over 30% in size. The note with it: CellTiter-Fluor fluorescence, 17 h; series mostly up to 92.4 µM; activity change, negative = cytotoxicity: at the top concentration. The source says: U.S. Tox21 Program National Center for Advancing Translational Sciences [NCATS] NIH Chemical Genomics Center [NCGC] U.S. Environmental Protection Agency [EPA] National Institutes of Environmental Health Sciences [NIEHS] National Toxicology Program [NTP] U.S. Food and Drug Administration [FDA] Tox21 Assay Overview: Apoptosis is a process of programmed cell death and plays a central role in the development of multicellular organisms. It is a highly regulated process and induces cell death by activating caspases, which are the members of cysteine aspartic acid-specific protease (caspase) family. Caspases involved in apoptosis are classified by their mechanism of action as initiator caspases (caspase-2, -8, -9 and -10) and executioner caspases (caspase-3, -6, and -7). Inhibition of apoptosis results in number of cancers, autoimmune diseases, inflammatory diseases and viral infection. To identify small molecule compounds that induce apoptosis, a homogeneous, luminescent Caspase-Glo 3/7 assay was used. Wild type HepG2 cells were used to screen Tox21 libraries for identifying caspase-3/7 activity inducers. Also cytotoxicity of the compounds was tested in parallel by measuring the cell viability using CellTiter-Fluor assay system in the same wells.
Tox21 Assay Protocol Summary: HepG2 cells were dispensed at 2,000 per well in 5uL of culture medium into white solid bottom 1536-well plates (Corning Life Sciences, Corning, NY) using a Multidrop Combi (Thermo Scientific, Waltham, MA) dispenser. The assay plates were incubated at 37 C and 5% CO2 for 5hr, and then 23nL of compounds dissolved in DMSO and positive control were transferred using a Pintool station ([…], San Diego, CA). The assay plates were incubated at 37C and 5% CO2 for 17hr. For cytotoxicity read, after 16hr incubation at 37C, 1uL CellTiter-Fluor reagent (Promega Corporation, Madison, WI) was added to each well of the assay plates using Flying Reagent Dispenser (FRD, Aurora Discovery, San Diego, CA). After 1hr incubation at 37C and 5% CO2, the fluorescence signal was quantified using a ViewLux plate reader (PerkinElmer, Shelton, CT).
A general note: In qHTS, concentration-response curves come from the screen itself.
`CCCCCCCCCCCCn1cc[n+](C)c1`: the Potency was 24.5 µM (active) and inactive.

Take `CNC`: the Potency result was “inactive”.

On to `O=[N+]([O-])c1ccccc1O`, for which the Potency result is “inactive”.

Consider `O=P1(N(CCCl)CCCl)NCCCO1` (stereo not given), for which the Potency result is “inactive”.

Turning to `CCCCCCCCCCCC(=O)O`, the Potency result was “inactive”.

Consider `CC(=O)O`, for which the Potency result is “inactive”.

For `CCCCCC[n+]1ccccc1`, the Potency entry is “inactive”.

For `CCCC[N+]1(C)CCCCC1`, the Potency entry is “inactive”.

Consider `Cc1cc(Cl)ccc1N`, for which the Potency result is “inactive”.

As for `O=C(O)c1ccccc1O`, the Potency entry is “inactive”.

For `CC(=O)[O][Hg][c]1ccccc1`, the Potency is 5.4 µM (active) and 5.45 µM (active) and 11.9 µM (active).

In the case of `N#CS`, the Potency result is “inactive”.

Take `Oc1ccccc1-c1ccccc1`: the Potency result is “inactive”.

For the compound `CN(C)[C@@H]1C(=O)C(C(N)=O)=C(O)[C@@]2(O)C(=O)C3=C(O)c4c(O)cccc4[C@@](C)(O)[C@H]3[C@H](O)[C@@H]12`, the “activity change, negative = cytotoxicity” value was -10% (inactive).

For the compound `CC[N+](CC)(CC)CC`, the Potency entry was “inactive”.

As to `O=C(O)CCl`, the Potency result was “inactive”.

Consider `CCCCCCn1cc[n+](C)c1`, for which the Potency entry was “inactive”.

In the case of `COP(=O)(OC)C(O)C(Cl)(Cl)Cl` (stereo not given), the Potency entry was “inactive”.

With `CCCCCCCCCCn1cc[n+](C)c1`, the Potency result was “inactive”.

Consider `CCOP(=S)(OCC)Oc1ccc2c(C)c(Cl)c(=O)oc2c1`, for which the Potency result is “inactive”.

Take `O=c1nc(O)n(Cl)c(=O)n1Cl`: the Potency result was “inactive”.

For the compound `CC(Cl)(Cl)C(=O)O`, the Potency entry is “inactive”.

Take `C1CCC(NC2CCCCC2)CC1`: the Potency entry is “inactive”.

Consider `O=S(=O)(O)O`, for which the Potency entry is “inactive”.

With `COc1ccc(N)cc1`, the Potency result was “inactive”.

For `O=C(O)c1nc(Cl)ccc1Cl`, the Potency result was “inactive”.

Take `CCCCn1cc[n+](C)c1`: the Potency result was “inactive”.

For `CCC[N+]1(C)CCCCC1`, the Potency entry was “inactive”.

With `CCCCCCCCCCCCOS(=O)(=O)O`, the Potency result was “inactive”.

Turning to `CC[N+]1(C)CCCC1`, the Potency result is “inactive”.

Take `CCCC[N+]1(C)CCCC1`: the Potency result was “inactive”.

In the case of `O=C(O)CC(O)(CC(=O)O)C(=O)O`, the Potency result is “inactive”.

`C[N+](C)(C)Cc1ccccc1`: the Potency result was “inactive”.

In the case of `CC[n+]1ccccc1`, the Potency entry was “inactive and 19.2 µM (active)”.

Take `O=C(O)C(Cl)Cl`: the Potency entry is “inactive”.

In the case of `CCn1cc[n+](C)c1C`, the Potency result is “inactive”.

For `CCCC[n+]1ccccc1C`, the Potency result is “inactive”.

As for `COc1ccccc1N`, the Potency result was “inactive”.

Take `Nc1ccc(-c2ccc(N)c(Cl)c2)cc1Cl`: the Potency is 9.04 µM (active) and 54.5 µM (active).

As to `CCCCn1cc[n+](C)c1C`, the Potency result was “inactive”.

Values taken from PubChem BioAssay (Tox21).
